Source: PubChem
Tau fluor cs – counter-screen for tau fibril formation inhibitors; tau K18 P301L Alexa594 fluorescence, heparin fibrillization; Potency, µM (titrated, usually from 57.7 µM); hit rate 0.93% among 280,000; AID 1463; also: nearly all actives have a fitted effect of over 55% in size
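Human tau K18 P301L (15 uM unlabeled, 0.24 uM Alexa 594-labeled) in 100 mM sodium acetate pH 7 with 20 uM heparin, 6 hr at 37 C. ThT 30 uM added, 1 hr ambient; Alexa 594 FP and total fluorescence read at 555/632 nm.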
Tau FP inhib – tau fibrillization inhibition (FP); hit rate 0.39% among 280,000; Potency, µM (doses to about 57.7 µM), usual class: inhibitors; K18 P301L tau heparin fibrillization, Alexa594 FP, 6 h; also: nearly all actives have a fitted effect of over 55% in size
Target sequence (P10636 561-689 P618L limits assumed): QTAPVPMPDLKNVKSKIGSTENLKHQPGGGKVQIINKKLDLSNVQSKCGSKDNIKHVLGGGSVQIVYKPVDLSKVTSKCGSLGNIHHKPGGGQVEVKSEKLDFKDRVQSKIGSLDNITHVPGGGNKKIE
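FP of Alexa 594-tau after heparin (20 uM) induction. Substrate: human K18 P301L, 15 uM unlabeled, 0.24 uM labeled. Buffer 100 mM sodium acetate pH 7. 6 hr, 37 C.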
JMJD2E inh – inhibitors of human JMJD2E histone demethylase | B2RXH2 | JMJD2E catalytic domain, FDH-coupled NADH fluorescence (FDH is formaldehyde dehydrogenase) | Potency, µM (highest dose often 57.1 µM), hits mostly inhibitors | hit rate 1.6% among 230,000; active = well fitted inhibition curve with a large enough effect, not every such curve was filed as active; inconclusive = small, poorly fitted or top-dose-only effect, or another doubt; inactive = no such curve, though single readings can be large or run the other way; also: nearly all actives have a fitted effect of over 50% in size
Target sequence (B2RXH2 1-337 limits assumed): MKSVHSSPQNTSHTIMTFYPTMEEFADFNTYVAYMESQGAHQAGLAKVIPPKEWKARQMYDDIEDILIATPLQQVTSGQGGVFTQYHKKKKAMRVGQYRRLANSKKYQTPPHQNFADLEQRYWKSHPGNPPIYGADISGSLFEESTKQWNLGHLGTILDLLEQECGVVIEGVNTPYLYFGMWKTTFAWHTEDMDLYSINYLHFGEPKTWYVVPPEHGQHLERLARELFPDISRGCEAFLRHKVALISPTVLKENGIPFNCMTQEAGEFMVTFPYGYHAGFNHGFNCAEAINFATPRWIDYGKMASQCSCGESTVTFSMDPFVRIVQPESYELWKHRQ
Tau ThT inhib – inhibitors of human tau fibril formation, thioflavin T binding | recombinant tau K18 P301L, heparin-induced fibrillization, ThT fluorescence | Potency, µM (series often up to 57.4 µM), hits mostly inhibitors | hit rate 2.1% among 270,000; also: nearly all actives have a fitted effect of over 55% in size
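Fibril formation assay: tau K18 P301L at 15 uM with trace Alexa 594 label, heparin inducer 20 uM, pH 7 sodium acetate buffer, 37 C for 6 hr; endpoint ThT signal.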
FBPA coupling cs – coupling enzyme interference in Giardia aldolase counter-screen; coupling enzyme system counterscreen, AmpLite Red fluorescence; activity change, negative = inhibition, % at 58.2 µM, hits read low; hit rate 0.67% among 290,000; in the data active = activity change below about -30%
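Counterscreen of the coupled detection system alone, without aldolase: glyceraldehyde-3-phosphate coupling enzymes plus AmpLite Red readout. Compounds at 57.5 uM final, 10 min RT preincubation, 20 min RT reaction, fluorescence 525/598 nm.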
Hits are given with their value; i = inactive; ? = inconclusive; nt = no result shown; [ ] = remark or other dose. Rows were chosen to be rich in hits. Some 3% of all compounds tested hit in one or more screens of this group. Unless noted, calls follow the shape of the dose curve; as a rule, active = well fitted curve in the direction sought with a large enough effect; inconclusive = small, poorly fitted or top-dose-only effect, or another doubt; inactive = no such curve, though single readings can be large; an effect the other way counts as inactive or inconclusive.

SMILES | Tau fluor cs | Tau FP inhib | JMJD2E inh | Tau ThT inhib | FBPA coupling cs
O=C(Nc1ccc(Cl)cc1)Nc1nc(-c2sccc2Br)cs1 | ? | ? | i | ? | i
Cn1cccc1-c1cc(C(=O)N/N=C/c2cccc(O)c2)[nH]n1 | i | i | i | ? | i
CCOc1ccc(Nc2nc(C)c(NC(=O)c3cccc(OC)c3)c(Nc3ccc(OCC)cc3)n2)cc1 | 11.2µM[quencher] | i | nt | ? | nt
COc1ccc(-c2nc(SCC(=O)Nc3ccc4c(c3)OCO4)c(-c3ccc(F)cc3)[nH]2)cc1OC | ? | i | nt | i | nt
COc1ccc(NC2=Nc3cccc4cccc2c34)cc1 | ? | ? | i | 13µM | i
COc1ccc(-n2c(N)c(C#N)c3ccc([N+](=O)[O-])cc3c2=O)cc1 | i | i | i | i | -42
O=C(CCCn1c(SCC(=O)NC2CCCCC2)nc2ccccc2c1=O)NCC1CCCO1 (configuration not stated) | i | i | i | i | i
O=c1cc(-c2cccc(F)c2)[nH]c2cc(Cl)ccc12 | i | i | nt | i | i
O=C(CSC1=NS(=O)(=O)c2ccccc21)Nc1ccccc1 | i | ? | i | 32µM | i
CC(=O)c1sc2nc(-c3ccco3)ccc2c1N | ? | i | ? | 7.1µM | i
OC1OC[C@@H](O)[C@@H](O)[C@@H]1O (some centres not stated) | nt | nt | nt | nt | i
O=C1OC2(c3cc(I)c(O)c(I)c3Oc3c2cc(I)c(O)c3I)c2c(Cl)c(Cl)c(Cl)c(Cl)c21 | nt | nt | nt | nt | i
CCN1CCN(c2cc(C)c3cc(NC(=O)c4cccc(OC)c4)ccc3n2)CC1 | ? | i | i | nt | i
N#C/C(=C/c1cc[nH]c1)C(N)=S | i | i | i | ? | i
CCOC(=O)c1sc2nc3c(SCC(=O)O)cc(C(=O)c4cc(F)ccc4O)cn3c(=O)c2c1C | i | i | ? | 13µM | i
CC(=O)OCC(=O)Nc1ccc(N=Nc2ccccc2)cc1 | i | i | i | 8.91µM | i
Cc1cc(C)c(S(=O)(=O)/N=C2\C=C(Nc3ccc(C(=O)O)cc3)C(=O)c3ccccc32)c(C)c1 | nt | nt | nt | nt | -42
CC(=O)OCCCNc1cc(Sc2nc3ccccc3s2)c2nonc2c1[N+](=O)[O-] | ? | i | i | ? | -35.2
Cc1ccc(C)c(CN2C(=O)c3ccccc3S(=O)(=O)c3ccc(C(=O)N(C)C4CCCCC4)cc32)c1 | i | i | nt | i | nt
COc1ccc(-c2cc(=O)n(-c3ccc([N+](=O)[O-])cc3)[nH]2)cc1 | ? | i | ? | 11.2µM | i
CC(C)(C)CNc1nc(C#N)nc(Nc2ccccc2)n1 | nt | nt | nt | nt | i
COc1ccc([C@H]2OCC3C2CO[C@@H]3c2ccc(OC)c(OC)c2)cc1OC (some centres not stated) | nt | nt | nt | nt | i
COc1ccccc1N1C(=O)c2ccccc2NC1c1ccncc1 (configuration not stated) | i | i | ? | i | i
COc1cc(N2CCCC2)c(OC)cc1/C=C(/C#N)c1cccc(F)c1 | ? | i | i | ? | i
COc1cc(-c2csc(C)n2)ccc1O | i | i | i | i | i
SMILES | Tau fluor cs | Tau FP inhib | JMJD2E inh | Tau ThT inhib | FBPA coupling cs
COc1c(C)cccc1C(=O)Nc1ccc(N2CCOCC2)c(Cl)c1 | i | i | i | ? | -35.0
CN(C)C=Nc1ccccc1C1C=NNC1=O (configuration not stated) | i | i | i | 11µM | i
Nc1nonc1N/N=C/c1c(O)ccc2ccccc12 | 10µM[quencher] | i | i | ? | i
CCOC(=O)Cc1csc(NC(=O)c2sc3nc4ccc(CC)cc4cc3c2N)n1 | i | i | ? | 8.91µM | i
O=C(O)c1ccc(N=Cc2c(O)ccc3ccccc23)cc1 | nt | nt | nt | nt | -36
COc1ccc(/C=N\Nc2ccc([N+](=O)[O-])cc2)c(C(=O)O)c1OC | i | i | i | 12.6µM | i
CCCCNC(=O)CSc1nc2ccc(N3CCOCC3)cc2c(=O)n1CCc1ccccc1 | ? | i | ? | ? | -36.7
CSc1nc(-c2ccco2)nn1S(=O)(=O)c1ccc(C)cc1 | i | ? | ? | i | -34
COc1ccc(S(=O)(=O)N(CCO)c2ccccc2CN(C)C/C=C/c2ccc(Cl)cc2)cc1 | i | i | nt | i | nt
O=C(Nc1nc(=O)n(C(=O)C2CC2)s1)c1ccccc1 | i | ? | i | 11µM | i
CN(C)c1ccc(NC(=O)c2cn(-c3ccccc3)nc2-c2cccs2)cc1 | 8.91µM[quencher] | i | i | ? | i
COc1ccc(-c2[nH]ncc2N=Nc2ccccc2)cc1 | ? | ? | i | 16µM | i
CC1CC=CC2C1C(=O)N(Cc1ccccc1)C2c1ccc(F)c(-c2ccc(N(C)C)cc2)c1 (configuration not stated) | nt | nt | nt | nt | i
Cc1ccccc1-c1cc2c(nn1)-c1ccccc1C2=O | ? | i | ? | ? | -39.5
O=S(=O)(Nc1ccc(N=Nc2ccccc2)cc1)c1ccccc1 | ? | ? | i | 15.8µM | i
Cc1cccc(-c2nc3nc(C)cc(NC(C)c4ccccc4)n3n2)c1 (configuration not stated) | i | i | nt | i | nt
COc1ccc(OC)c(N=c2ssnc2Cl)c1 | i | ? | 13µM | 11µM | i
COc1cc(C2N(c3ccccc3)CCN2c2ccccc2)ccc1OC(C)=O | i | i | i | i | i
CCOC(=O)C1=C(C)OC2(O)c3ccccc3C(=O)C12O (configuration not stated) | i | 1.4µM | ? | 2µM | i
COc1ccc(CNC(=O)Cc2c(C)c3ccc(O)cc3oc2=O)cc1 | i | ? | nt | i | nt
C=CCc1cccc(/C=N/NC(=O)c2ccccc2Br)c1O | ? | ? | 25.1µM | i | i
CCCN1CCCc2ccccc21 | i | i | i | i | i
COc1ccccc1OCCCn1cc(C#N)c2ccccc21 | i | i | i | ? | -32.1
Cn1c(C(C#N)C2=C(Cl)C(=O)N(c3ccccc3)C2=O)nc2ccccc21 (configuration not stated) | 15.8µM[quencher] | ? | i | 12.6µM | i
CCOc1ccc(CNCc2c(C(=O)O)c(C)n(Cc3ccc(F)cc3Cl)c2C)cc1 | i | i | nt | i | nt
